Measurements taken from PubChem BioAssay (NCATS).
Records with an inconclusive call do not appear. The source made the active and inactive calls. The call rests on the fitted dose curve; in most records, active means well fitted cell-killing curve with a large enough effect; inconclusive means small, poorly fitted or top-dose-only effect, or effect the other way; inactive means flat fitted curve, though single readings scatter.

The compounds below were run on CAOV3 (assay: Primary qHTS to identify gynecologic anti-cancer compounds using libraries of approved drugs and bioactive compounds (AID 1345084; further: nearly all actives have a fitted effect of over 55% in size)). Settings: Gynecologic cancer cell panel viability, ATPlite luminescence, 48 h; series mostly up to 57.5 µM; activity change, negative = cytotoxicity: at the top concentration.
Outline: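 In this quantitative HTS, cell killing is estimated from loss of ATP-dependent luciferase light. Cells see five compound concentrations over a 48 h exposure.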
On the % scale 0 is the no-effect control and ±100 the full control effect.

Row | SMILES | activity change, negative = cytotoxicity | Potency
1 | Cc1ncc([N+](=O)[O-])n1CC(O)CN1CCOCC1 (stereo not drawn) | 9.75% (inactive) | 
2 | CC(C)(O)C1CC=C(C(=O)OCC2OC(Oc3c(O)cc(C(=O)O)cc3O)C(O)C(O)C2O)CC1 (stereo not drawn) | 23.3% [at 25.3 µM] (inactive) | 
3 | CC1=CC[C@]2(C(=O)O[C@@H]3O[C@H](CO[C@@H]4O[C@H](CO)[C@@H](O[C@@H]5O[C@@H](C)[C@H](O)[C@@H](O)[C@H]5O)[C@H](O)[C@H]4O)[C@@H](O)[C@H](O)[C@H]3O)CC[C@]3(C)C(CCC4[C@@]5(C)C[C@@H](O)[C@H](O)[C@@](C)(CO)C5CC[C@]43C)C2C1C (stereo partly drawn) | 6.14% [at 11.6 µM] (inactive) | 
4 | CC(=O)N[C@H]1CCN(c2ccc(C3=NOC(CN[S+](=O)([O-])C(C)C)C3)cc2F)C1 (stereo partly drawn) | 15.1% (inactive) | 
5 | O=C(/C=C/c1ccc(O)cc1)OC[C@H]1O[C@@H](OC(=O)/C=C/c2ccccc2)[C@H](O)[C@@H](O)[C@@H]1O | 2.51% [at 25.3 µM] (inactive) | 
6 | CC(=O)O[C@H]1[C@H](C)[C@@H](O)[C@H]2[C@@H]1C=C(C(=O)O)[C@H]1C[C@@H]3[C@H]([C@H]21)[C@H]1C(=O)O[C@@H]2CC[C@@]3(C)O[C@]1(O)[C@@H]2C | -6.51% [at 25.3 µM] (inactive) | 
7 | N[C@H]1C[C@H]1c1ccc(-c2cccc(O)c2)cc1 |  | inactive
8 | COC(=O)c1ccc(O[C@@H]2O[C@H](CO)[C@@H](O)[C@H](O)[C@H]2O)c(OC)c1 | 10.4% [at 38.5 µM] (inactive) | 
9 | CCn1nnnc1NCc1ccc(C(C)C)cc1 | 4.14% (inactive) | 
10 | COc1c2c(c(C)c3c1C(=O)OC3)OC1(C)CC(O)C3(O)C(C)(C)OC(=O)CCC3(C)C1C2 (stereo not drawn) | -20.8% [at 25.3 µM] (inactive) | 
11 | C=C1CCC[C@]2(C)C[C@]3(O)OC(=O)C(C)=C3C[C@@H]12 | 2.23% (inactive) | 
12 | COc1cc(/C=C/C(=O)OC2CC(C)=C(C(=O)O)/C2=C/CO[C@@H]2O[C@H](CO)[C@@H](O)[C@H](O)[C@H]2O)ccc1O (stereo partly drawn) | -1.58% [at 25.3 µM] (inactive) | 
13 | C=C1CCC2(OC1)OC1CC3C4CC=C5CC(O)CC(O[C@@H]6OC[C@@H](O)[C@H](O)[C@H]6O)C5(C)C4CCC3(C)C1(O)C2C (stereo partly drawn) | 7.49% [at 25.3 µM] (inactive) | 
14 | CC(C)CC(=O)OC[C@H]1O[C@@](COC(=O)CC(C)C)(O[C@H]2O[C@H](CO)[C@@H](O)[C@H](O)[C@H]2O)[C@@H](OC(=O)CC(C)C)[C@@H]1OC(=O)CC(C)C | -10.2% [at 25.3 µM] (inactive) | 
15 | CC(C)C1=CC2=CCC3[C@](C)(CCC[C@@]3(C)C(=O)O)C2CC1=O (stereo partly drawn) | 4.24% [at 38.5 µM] (inactive) | 
16 | O=C1N(CC2CCCCN2)CCN1c1ccccc1 (stereo not drawn) | 24.4% (inactive) | 
17 | CCOC(=O)[C@H](CCc1ccccc1)N[C@@H](C)C(=O)N1C2CCCCC2C[C@H]1C(=O)O (stereo partly drawn) | 8.37% (inactive) | 

Row | SMILES | activity change, negative = cytotoxicity | Potency
18 | C[C@H]1[C@H](C)CC[C@]2(C(=O)O)CC[C@]3(C(=O)O)C(=CCC4[C@@]5(C)CC[C@H](O[C@@H]6O[C@H](C)[C@@H](O)[C@H](O)[C@H]6O)C(C)(C)C5CC[C@]43C)[C@H]12 (stereo partly drawn) | -1.89% [at 25.3 µM] (inactive) | 
19 | O=C1NCc2nc3ccccc3c(=O)n2C1Cc1c[nH]c2ccccc12 (stereo not drawn) | 0.474% [at 38.5 µM] (inactive) | 
20 | O=C(O[C@H]1[C@@H]2C=CO[C@@H](O[C@@H]3O[C@H](CO)[C@@H](O)[C@H](O)[C@H]3O)[C@@H]2[C@@]2(CO)O[C@@H]12)c1ccc(O)cc1 | -14.9% [at 25.3 µM] (inactive) | 
21 | C=C(C)[C@@H]1CC[C@](C)(O)[C@@H](OC(=O)c2ccccc2)C1 | 7.71% (inactive) | 
22 | CCOc1nc2cccc(C(=O)OCc3oc(=O)oc3C)c2n1Cc1ccc(-c2ccccc2-c2noc(O)n2)cc1 | -5.04% (inactive) | 
23 | C[C@@H](Nc1cc(NS(=O)(=O)N2CCC2)nc(SCc2cccc(F)c2F)n1)[C@@H](O)CO | -0.545% (inactive) | 
24 | Cc1cc(N2CCCCC2)nc2ccccc12 | 3.54% (inactive) | 
25 | C=C(C)C(=O)O[C@H]1C[C@@](C)(OC(C)=O)[C@@]2(O)CC[C@@](C)(O)[C@H](OC(C)=O)[C@@]23OC(=O)C(COC)=C13 | -9.91% [at 25.3 µM] (inactive) | 
26 | CC1=CC(=O)CC(C)(CO[C@@H]2O[C@H](CO)[C@@H](O)[C@H](O)[C@H]2O)C1(O)/C=C/C(C)=C/C(=O)O (stereo partly drawn) | -1.61% [at 25.3 µM] (inactive) | 
27 | C=C1C(OC(C)=O)C(=O)C2C(C)(C)C(OC(C)=O)CCC2(C)C1CC(OC(C)=O)/C(C)=C/COC(C)=O (stereo not drawn) | 2.67% [at 25.3 µM] (inactive) | 
28 | O=S(=O)(Nc1ccc(C(O)(C(F)(F)F)C(F)(F)F)cc1)c1cccs1 | 18.9% (inactive) | 
29 | CCC(=O)N[C@@H]1Cc2ccccc2[C@H](c2ccccc2)C1 | 9.95% (inactive) | 
30 | CC(C)(C)NCC(O)COc1cccc2c1CCCC2=O (stereo not drawn) | 7.88% (inactive) | 
31 | CC(=O)OC[C@]1(O)[C@H]2[C@H](OC(=O)CC(C)C)OC=C(CO[C@@H]3O[C@H](CO)[C@@H](O)[C@H](O)[C@H]3O)[C@H]2C[C@@H]1O | 12.5% [at 25.3 µM] (inactive) | 
32 | C[C@@H]1CC[C@]2(C(=O)O)CC[C@]3(C(=O)O)C(=CCC4[C@@]5(C)CC[C@H](O[C@@H]6O[C@@H](C)[C@H](O[C@@H]7O[C@H](CO)[C@@H](O)[C@H](O)[C@H]7O)[C@@H](O)[C@H]6O)C(C)(C)C5CC[C@]43C)C2[C@H]1C (stereo partly drawn) | 1.08% [at 25.3 µM] (inactive) | 
33 | CC1CCC2(O1)C(C)(C)CC(O[C@@H]1O[C@H](CO[C@@H]3OC[C@](O)(CO)[C@H]3O)[C@@H](O)[C@H](O)[C@H]1O)CC2(C)O (stereo partly drawn) | 15.8% [at 25.3 µM] (inactive) | 
